# An excerpt weighted towards active compounds, which were near 21% of everything screened.
# CHX counter – Cycloheximide Counterscreen for Small Molecule Inhibitors of Shiga Toxin | max response, % | 300,000 tested, 12% active | cell reporter, cycloheximide protein synthesis inhibition counterscreen; in the data active means max response mostly above about 13%, no sharp cut-off; inactive means mostly below about 14%; further: read at 38.3 µM for the half of the compounds with a filed dose; 0% is about no effect
# HCMV inh – qHTS Assay for inhibitors of the human cytomegalovirus (HCMV); HFF cells, HCMV-luciferase reporter, 72 h; active compounds read low; activity change, negative = inhibition, % at 57.5 µM; 410,000 tested, 4.5% active; in the data active means activity change below about -60%; inconclusive means no clear call, values can overlap the other calls; inactive means above about -39%; further: on the % scale 0 is the no-effect control and ±100 the full control effect
#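 Compounds were evaluated in HFFs infected with an HCMV luciferase reporter virus (MOI 1 PFU/cell). Luciferase in lysates collected 72 h post infection served as the replication measure.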
# HCV inhibitor – qHTS Assay for Inhibitors of Hepatitis C Virus (HCV); Potency, µM (series often up to 41.8 µM), for inactives: top-dose activity change, negative = inhibition, most hits filed as inhibitors; AID 651820, 2012; 340,000 tested, 3.4% active; Huh7.5.1 HCVcc-Cre infection, luciferase reporter, 44 h; further: potency means the concentration at half of the fitted maximal effect; on the % scale 0 is the no-effect control and ±100 the full control effect
#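 Cells (1,000/well) were plated 4 h before compound, then infected with HCVcc-Cre virus (~0.5 moi). After 44 h further culture, infection was read as luciferase luminescence following a 15 min substrate incubation at room temperature.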
# Pf growth 96h – Primary qHTS for delayed death inhibitors of the malarial parasite plastid, 96 hour incubation | P. falciparum luciferase reporter growth, 96 h | Potency, µM (titrated, usually from 28.7 µM), without a hit: top-dose activity change, negative = inhibition, hits mostly inhibitors | 320,000 tested, 6.9% active | AID 504834, 2011; further: potency means the concentration at half of the fitted maximal effect; on the % scale 0 is the no-effect control and ±100 the full control effect
#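 Erythrocytes infected with luciferase-expressing P. falciparum were dispensed at 2% hematocrit and 0.05% parasitemia (final), then incubated with compounds 96 hours at 37 C in 5% CO2. Luminescence after detection reagent addition reported growth.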
# Pf growth 48h – Primary qHTS for delayed death inhibitors of the malarial parasite plastid, 48 hour incubation | P. falciparum luciferase growth in erythrocytes, 48 h | 310,000 tested, 5.9% active | Potency, µM (top dose mostly 28.7 µM), for inactives: at the top dose activity change, negative = inhibition, usual class: inhibitors; further: potency means the concentration at half of the fitted maximal effect; on the % scale 0 is the no-effect control and ±100 the full control effect
#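 A one-generation exposure of luciferase-tagged malaria parasites in RPMI 1640/Albumax erythrocyte culture, 37 C and 5% CO2. Inhibition is inferred from decreased luminescence after adding detection reagent.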
# Shiga inhibitor – A qHTS for Small Molecule Inhibitors of Shiga Toxin; 290,000 tested, 9.2% active; Vero cells, Shiga toxin protein synthesis inhibition reporter; inhibition, % at 38.7 µM; in the data active means inhibition mostly above about 28%, no sharp cut-off; inactive means mostly below about 43%; further: 0% is about no effect
# Active calls of the source: *; ? = inconclusive; nt = no result given; [ ] = dose if it differs, or a comment. Unless noted, the call rests on the fitted dose curve; in most records, active means well fitted inhibition curve with a large enough effect; inconclusive means small, poorly fitted or top-dose-only effect, or another doubt; inactive means no such curve, though single readings can be large or run the other way.
SMILES,CHX counter,HCMV inh,HCV inhibitor,Pf growth 96h,Pf growth 48h,Shiga inhibitor
Cc1cccc(CCNC(=O)c2cc3c(s2)-c2c(C)cccc2OC3)c1,nt,-20,nt,nt,nt,nt
CCN1/C(=C/c2cc[n+](C)cc2)C=Cc2cc(C)ccc21,-1,-100*,5µM*,-26%,0.74µM*,8
C/C(CCC12CC3CC(CC(C3)C1)C2)=N\NC(N)=S,-2,-37,11µM*,?,nt,-8
O=c1[nH]c(-c2ccncc2)nc2ccccc12,-3,?,10%,7.4µM*,33%,-2
Cc1ccc(C2SCC(=O)N2Cc2cn3ccsc3n2)o1 (stereo not drawn),5,31,-20%,15µM*,-11%,1
CCCCCCN1C[C@H](n2cc(COC(=O)c3ccccc3)nn2)[C@@H](O)C[C@@H]1c1ccc(C)cc1,nt,-39,nt,nt,nt,nt
COC(=O)CN1CCN(C(=O)c2ccco2)CC1,1,92,19%,-13%,32%,-1
COC(=O)c1ccc(CNC(=O)CSc2nc3ccccc3[nH]2)cc1,-5,-35,2%,56%,45%,-13
O=C(NC(=S)N1CCN(c2nc(-c3ccccc3)cs2)CC1)c1cccnc1,-3,?,4%,?,10µM*,-3
CCN1CCN(CC(=O)N2N=CCC2c2ccccc2)CC1 (stereo not drawn),-2,20,-1%,24%,17%,19
Cc1cc(O)c(C(=O)/C=C/c2cccc([N+](=O)[O-])c2)c(=O)o1,1,-19,-8%,?,?,-13
COc1cc(N=c2c([N+](=O)[O-])nn(-c3ccc4c(c3)OCCO4)n2O)cc(OC)c1,29*,-25,?,?,37%,19*
COc1ccc(-c2n[nH]c3c2C(c2ccccn2)N(C)C3=O)cc1 (stereo not drawn),nt,50,nt,nt,nt,nt
CN(C)c1ccc(NC(=O)CSc2nc(C3CC3)nc3ccccc23)cc1,0,1,15%,9%,?,-6
CCOc1ccc(NC(=O)CN(C)C(=O)c2ccccc2Cc2ccccc2)cc1OCC,nt,15,-23%,?,12µM*,nt
Cc1cccc(Cn2cc(C=O)c3ccccc32)c1,-1,-16,4%,?,-6%,-4
CCN(CC)c1ccc(/C=C2/SC(=O)N(C(C)C)C2=O)o1,-5,-86*,?,?,?,-7
O=C(NNC(=O)c1ccc(Cl)c(Cl)c1)c1ccncc1,nt,-20,8%,nt,nt,nt
CSc1nc(C)cc(Oc2ccc(=O)[nH]n2)n1,4,-4,8%,-20%,28%,-11
COc1ccc(-n2nccc2-c2nn(-c3cccc(OC)c3)c(=O)n(C)c2=O)cc1,-4,3,-12%,-6%,nt,25
CC(C)(C)C(=O)Nc1nc2nc(-c3ccccc3)cc(=O)n2[nH]1,nt,5,nt,nt,nt,nt
Cc1ccc(-n2c(C)nn(Cc3ccc([N+](=O)[O-])cc3)c2=O)cc1,-2,-82*,-12%,-9%[5.75 µM],1%,2
OCCCCCNc1ncnc2ccccc12,6,-40,?,-5%,35%,8
CC(=O)c1ccc(NC(=O)CCCc2nc(-c3cccc(C)c3)no2)cc1,nt,-11,nt,nt,nt,nt
COc1cc(/C=C/c2cccc[n+]2C)ccc1OCC(=O)Nc1ccccc1,-1,-29,-8%,0%,1µM*,-4
SMILES,CHX counter,HCMV inh,HCV inhibitor,Pf growth 96h,Pf growth 48h,Shiga inhibitor
N#Cc1ccc(C23CC4(C2)[C@H](CN(Cc2ccc(C(F)(F)F)cc2)[C@@H]4c2ccccc2)C3c2ccc(Cl)nc2)cc1 (stereo partly drawn),-2,2,nt,13µM*,12µM*,-5
Cc1ccc(NC(=S)NCc2ccc3c(c2)OCO3)cc1C,13,11,8%,-14%,-2%,-7
Cc1c(C(=O)N(C)C)sc2c1c(=O)n(-c1ccc(Cl)cc1)c(=O)n2CC(=O)C(C)(C)C,nt,92,nt,nt,nt,nt
CCCCOc1ccc(C2=NC(c3ccncc3)=Nc3ccc(OCC)cc3N2)cc1,nt,-14,nt,nt,nt,nt
COc1ccc(C(=O)CC(=O)C(=O)Nc2ccc(C)c(C)c2)cc1,18*,110,-12%,12%,nt,94*
COc1ccccc1N1CCN(C(=O)c2ccc(-c3ccc(Cl)cc3)o2)CC1,nt,-12,3.2µM*,12µM*,?,nt
CCc1ccc2c(c1)C1(NN=C(c3ccc(C)cc3)S1)C(=O)N2 (stereo not drawn),24*,-101*,10µM*,?,0.41µM*,74*
COc1ccc(OC)c(-c2cc(C3CCN(c4ncccc4[N+](=O)[O-])CC3)[nH]n2)c1,4,-29,11µM*,9.3µM*,8.3µM*,5
COc1cccc(Cn2c(=O)n(CC3CCC(C(=O)NC(C)C)CC3)c(=O)c3sccc32)c1 (stereo not drawn),nt,-19,nt,nt,nt,nt
COC(=O)C1=C(C)N(Cc2ccccc2)C(=NCc2cccc(Cl)c2)N[C@H]1c1ccccc1,-3,nt,?,?,4%,-3
C=CCNC(=O)CSc1nnc(-c2ccc(S(=O)(=O)N3CCCC3)cc2)n1C,-2,-22,20%,-10%,15%,-3
CCN1C(=O)[C@H]2[C@@H](c3ccc(C)cc3)N[C@]3(CCCN(Cc4ccc(F)cc4)C3=O)[C@H]2C1=O,nt,-7,nt,nt,nt,nt
O=C(Nc1ccccc1)c1csc(-c2ccccc2)n1,26*,-18,5%,12%,26%,43*
Cc1cccc(Nc2nc(-c3sc(C)nc3C)cs2)c1,29*,22,2.8µM*,?,18%,50*
COc1ccccc1C(=O)NCCn1cc(SCC(=O)Nc2cc(C)on2)c2ccccc21,5,-39,32µM*,-1%,?,5
CC(C)=C1SC(N2CCN(Cc3ccccc3)CC2)=NC1=O,23*,10,10%,-2%,?,73
CCSc1nnc(NC(=O)CN2C(=O)N(C)C3(CCCCC3)C2=O)s1,nt,-1,42%,34%,-26%,nt
O=C1CCN(C(=O)c2ccccc2)c2ccccc21,nt,-28,nt,nt,nt,nt
CCc1c(C)sc2c1CCN(Cc1cccc(F)c1)C2c1ccccc1 (stereo not drawn),nt,-78*,nt,nt,nt,nt

# Screening data deposited in PubChem by National Center for Advancing Translational Sciences (NCATS).
